From PubChem
CDC25B CDK2 inh – human CDC25B-CDK2/CyclinA binding inhibition; P30305+P24941; HTRF CDC25B-CDK2/CyclinA binding, anti-His/anti-Flag; active compounds read high; z-score (no concentration beside the values); 94,000 tested, 0.72% active; AID 1259370; in the data active = z-score above about 3.2
HIV TAR-Tat – HIV-1 TAR-Tat binding disruption; HIV-1 TAR RNA, Tat peptide displacement FRET; active compounds read high; z-score (no concentration beside the values); 100,000 tested, 0.6% active; AID 1259389; active = z-score of 3 or more in at least 2 runs
Starred values were filed as active, the others as inactive; . = not tested or not shown. Sampled rows, rich in hits. Any-hit rate of the full collection: about 0.93%.

SMILES	CDC25B CDK2 inh	HIV TAR-Tat
O=c1ccc(-c2ccc(S(=O)(=O)N(CCc3ccccc3)Cc3ccccc3)s2)n[nH]1	.	-0.5
O=C(CCS(=O)(=O)c1ccc2c(c1)CCN2C(=O)C1CC1)N1CCc2ccccc2C1	.	0.61
COc1cc(C2c3c(-c4ccccc4O)n[nH]c3C(=O)N2CCCO)ccc1O (configuration not stated)	-1.32	1.93
c1ccc(NC2=Nc3scc[n+]3[B-](c3ccccc3)(c3ccccc3)S2)cc1	-1.87	.
COc1ccc(/C=C2/N=C(c3ccccc3)NC2=O)cc1	-1.43	.
Cc1onc(-c2c(Cl)cccc2Cl)c1NC(=O)NNc1ccccn1	9.54*	.
CCc1ccc(-n2c(=O)c(C#N)cc3c(=O)n4cccc(C)c4nc32)cc1	1.15	-3.02
O=C(CSc1nc2c(c(=O)[nH]1)CCCC2)Nc1ccccc1Cl	-1.71	0.06
O=C(Oc1cc(OC(=O)c2ccccc2)c2c(c1)O[C@H](c1ccc(OC(=O)c3ccccc3)c(OC(=O)c3ccccc3)c1)[C@@H](OC(=O)c1ccccc1)C2)c1ccccc1	.	-0.12
COCCNc1cc(N2CCN(C)CC2)c2noc3c2c1C(=O)c1ccccc1-3	-2.47	1.65
CCC(=O)Nc1ccc2nc3c(=O)[nH]c(=O)[nH]c3nc2c1	2.87	-4.73
COc1cccc(C2Nc3cccc4cccc(c34)N2)c1O	0.43	21.9*
O=S1(=O)C[C@H](NCc2ccccc2)[C@@H](S(=O)(=O)c2ccccc2)C1	-1.39	-1.19
Cc1cc(C)c(-c2c(NCc3ccccn3)c(=O)c2=O)cc1C	.	-0.64
CC(C)NC(=O)CN1CCN(C2CCCCC2)C(=O)C1=O	.	1.37
Clc1ccc(Cc2nnc3sc(/C=C/c4cccs4)nn23)cc1	-1.46	1.08
CC(C)n1cnc2cc(NCc3ccco3)ccc21	7.83*	0.19
CCC(=O)Nc1ccc2c(c1)sc(=O)n2C	.	1.07
COc1ccc(C2CC(=O)N3CN(C4CCCCC4)CSC3=C2C#N)c(OC)c1 (configuration not stated)	0.97	1.6
Cn1c(=O)c(C(=O)O)nc2ccccc21	-1.76	0.87
Cc1sc2ncn(CC(=O)N3CCOCC3)c(=O)c2c1S(=O)(=O)N1CCOCC1	-1.49	2.3
NC(=S)Nc1cccc2nonc12	-3.49	.
O=C1CC(C(=O)Nc2ccc(Cl)cc2)n2ncnc2N1 (configuration not stated)	3.92*	0.9
O=C(c1ccc(CSc2nc3ccncc3n2Cc2ccc(F)cc2)cc1)N1CCCC1	-0.88	1.02
O=S(=O)(Nc1ccc(Oc2ccc(F)cc2)cc1)c1ccc(Cl)cc1	12.5*	.
SMILES	CDC25B CDK2 inh	HIV TAR-Tat
Cc1cc2nc(CSc3ccc(N)cc3)c(=O)[nH]c2cc1C	.	18.9*
CCOc1ccc(Nc2c3c(nc4ncnn24)CCCC3)cc1	.	1.28
N#CC1=C2SCN(c3ccc(Br)cc3)CN2C(=O)CC1c1ccccc1F (configuration not stated)	7.27*	-1.85
Cc1cc2oc(C(=O)Nc3ccc4nsnc4c3)c(C)c2cc1C	-1.84	-0.27
CCOc1ccc(Oc2nc(C)nc3sc(C)c(C)c23)cc1	.	7.55*
O=C(NCCCO)Nc1ccc2nc(-c3ccccc3)c(-c3ccccc3)nc2c1	-0.48	.
CCC[B-]1(CCC)OC(Nc2ccc3ccccc3c2)=Nc2scc[n+]21	4.23*	.
Cn1ncc2c(Nc3ccccc3)nc(NCCN3CCOCC3)nc21	.	0.62
CCOC(=O)C(C)Oc1ccc2c(C)cc(=O)oc2c1C(=O)c1ccccc1 (configuration not stated)	-1.52	.
COc1ccc(NC(=O)CSc2ccsc2[N+](=O)[O-])cc1Cl	3	10.3*
Cn1nnc2c(NC(c3ccccc3)c3ccccc3)ncnc21	.	1.98
Cc1nnc2c(Oc3ccc(Cl)cc3)nc3ccccc3n12	15.7*	0.92
COc1cc(CN2CCN(Cc3cc(OC)c4c(c3)OCO4)CC2)cc2c1OCO2	-1.21	.
Cc1c(Cl)cccc1N1CSC2=C(C#N)C(c3cccs3)CC(=O)N2C1 (configuration not stated)	7.9*	-0.6
CCOC(=O)N1CCC(N2C(=O)c3ccccc3C2Nc2ccc(F)cc2)CC1 (configuration not stated)	-0.86	1.05
Cn1c(=O)c(=O)n(C)c2cc(S(=O)(=O)CCC(=O)N3CCc4ccccc4C3)ccc21	-1.56	4.06*
CCN(C(=O)c1noc2c1COc1ccccc1-2)c1ccc(F)cc1	-0.47	-0.41
CSc1ccc(/C=C/c2nc(=O)c3ccccc3o2)cc1	-0.74	-0.65
Clc1cccc(-c2noc(NC3CC3)n2)c1	-1.76	2.57
COc1cc2c(NC3CCN(C)CC3)cc(N3CCCCN(C)CC3)cc2cc1OCCOCCN(C)C	.	8.27*
COc1ccc(Nc2ncnc3sc(C(=O)O)c(C)c23)c(OC)c1	.	2.33
CCN(Cc1ccccc1)C(=O)CSc1nncn2c1cc1occc12	.	6.69*
Nc1ncc(S(=O)(=O)O)s1	-0.5	.
Cc1cccc(-c2nnn3c2nc(NCc2ccco2)c2ccccc23)c1	-1.75	7.8*
N#CC1=C2SCN(C3CCCCC3)CN2C(=O)CC1c1ccc(Cl)cc1 (configuration not stated)	0.07	-2.18
SMILES	CDC25B CDK2 inh	HIV TAR-Tat
Cc1ccccc1Nc1c(-c2ccsc2)nc2cccc(C)n12	-2.32	.
CN(C)c1ccc(/C=C/c2nc3n(n2)C=COc2ccccc2-3)cc1	-0.68	-6.96
CCC(C(=O)NCc1cccs1)n1nc(C)n2c(cc3sccc32)c1=O (configuration not stated)	-1.15	-1.47
CSc1nnc(SCC(=O)N2CCC(C(F)(F)F)CC2)s1	0.86	.
COc1ccc(S(=O)(=O)N2CCCCC2c2nc(-c3ccc(F)cc3)no2)cc1 (configuration not stated)	.	0.59
Nc1ncc(C2=C(Cl)C(O)C(Cl)=C(Cl)C2O)s1 (configuration not stated)	20.3*	.
CCN(CC)S(=O)(=O)c1ccc2c(c1)N(CC(=O)NC1CCCCC1)C(=O)C1CCCCN21 (configuration not stated)	.	0.91
COc1cccc(-c2n[nH]c(=S)n2-c2ccccc2)c1OC	1.25	.
CCCCc1nn2c(=O)cc(CSc3nnc(NC(=O)CC)s3)nc2s1	.	0.45
O=C(CSc1ccsc1[N+](=O)[O-])Nc1cccc(F)c1	-2.79	5.23*
N#CC1=C2N=C(N)c3ccccc3N2C2=C(C(=O)CCC2)C1c1cccc(Cl)c1 (configuration not stated)	19.5*	-3.56
O=C(Nc1ccc2oc(-c3cccc(F)c3)nc2c1)c1ccc([N+](=O)[O-])o1	2.52	22.3*
COc1ccc(Cl)cc1Nc1ncnc2sc(C(=O)O)c(C)c12	.	3.89*
CCC(=O)N1CCc2cc(Br)cc(S(=O)(=O)CCC(=O)NCc3cccs3)c21	1.15	.
FC(F)(F)C(=C(SSCc1ccccc1)C(F)(F)C(F)(F)F)C(F)(F)F	4.34*	.
O=C(O)COc1ccc2c(c1)C(=O)c1cc(OCC(=O)O)ccc1-2	-0.19	7.22*
OCCNC(=S)Nc1ccc2nc3c4ccccc4c4ccccc4c3nc2c1	21.5*	.
CCc1nn2c(=O)cc(CSc3nnc(-c4ccccc4Cl)o3)nc2s1	-1.32	1.22
O=C(O)c1cc(N2C(=O)c3c(Cl)c(Cl)c(Cl)c(Cl)c3C2=O)ccc1Cl	8.58*	.
Cn1c(=O)c2c3nc4ccccc4cc3c(=O)n(C)c2n(C)c1=O	20.1*	.
Cc1ccccc1-n1nc2oc3ccc(Cl)cc3cc-2c1=O	-1.76	-0.09
